Laboratory results reported in the supplement of paper PMC3334620.
The full ranking holds about 33,000 sequences; the median of “E-score (-0.5 to 0.5)” is about -0.017, and the highest 2% start at about 0.3. Many of the other results were omitted from the sample, so the highest values are more common in it than they were.

target: T1, Sut1 (UniProt P53032); test: PBM E-score (8-mer binding enrichment) (E-score (-0.5 to 0.5)); higher = stronger / more preferred TF binding; settings: protein concentration: 200 nM; construct: GST-full length
T1 sequence: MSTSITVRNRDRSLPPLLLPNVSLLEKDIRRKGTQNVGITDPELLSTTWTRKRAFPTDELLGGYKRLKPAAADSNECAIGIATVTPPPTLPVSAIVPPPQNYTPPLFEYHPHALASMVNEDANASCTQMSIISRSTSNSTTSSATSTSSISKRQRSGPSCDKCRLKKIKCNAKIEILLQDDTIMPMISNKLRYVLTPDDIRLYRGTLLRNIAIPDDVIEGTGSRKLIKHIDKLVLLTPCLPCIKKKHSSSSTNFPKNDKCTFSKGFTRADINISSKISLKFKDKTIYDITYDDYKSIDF
Summary of the method: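 Full-length yeast transcription factors or their DNA-binding domains, GST-tagged and expressed with PURExpress, were applied at about 100-200 nM to universal all-10-mer Agilent arrays. These arrays had been made double-stranded by primer extension on fresh or once-stripped slides. Detection used fluorescent anti-GST, normalisation used masliner, and E-scores for ungapped eight-base words pooled with reverse complements came from the Universal PBM Analysis Suite.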

| Sequence | PBM E-score |
| --- | --- |
| AAGAAAAT | 0.257 |
| ACACTTAC | 0.0992 |
| CTTTTGTA | 0.259 |
| CATGAGAA | 0.0161 |
| GTCGCAAA | 0.131 |
| CCCCGGCC | -0.173 |
| AACCCTAC | -0.287 |
| AAGTCCAT | 0.0246 |
| AGCTCTAC | -0.325 |
| ACACGGAT | 0.0295 |
| CTAATATA | 0.225 |
| ATAATAAA | 0.339 |
| CATCGGTC | -0.106 |
| ACACTTGA | -0.00965 |
| GCGCCAGA | -0.088 |
| ATCCCAGC | -0.107 |
| CGCTGCGA | -0.153 |
| AACTAAAA | 0.31 |
| AACTATCT | 0.0634 |
| GATAAATA | 0.325 |
| AATTTACC | 0.143 |
| TAGTCCCA | -0.21 |
| AAGAAAAA | 0.319 |
| GAGTCCGA | 0.476 |
| AACCCCGA | 0.447 |

| Sequence | PBM E-score |
| --- | --- |
| ATCGGAAT | 0.352 |
| ACTGGAAT | 0.0551 |
| CCACCCCA | -0.221 |
| ACGTCCGC | -0.121 |
| TATTTCAA | 0.301 |
| AAAGTGAA | 0.191 |
| ACTGGACT | -0.107 |
| ATGTCCGA | 0.45 |
| GGAACTAC | -0.062 |
| GGCTCCGA | 0.338 |
| GGCGGAGA | 0.23 |
| ACATTGGC | -0.21 |
| ACAAGTCG | -0.264 |
| ACGGTCCT | -0.258 |
| CTCCGGGC | 0.391 |
| GAGAAGGC | -0.0615 |
| ATTTTCGA | 0.0872 |
| ATCCCGGA | 0.328 |
| AATAATGT | 0.235 |
| CGGAGATA | 0.458 |
| ACGGAGAC | 0.232 |
| GAGGACTA | 0.0368 |
| GCTCCAGA | -0.199 |
| AGTAATAC | 0.133 |
| AGTCCGAG | 0.489 |

| Sequence | PBM E-score |
| --- | --- |
| CATCCGGG | -0.0527 |
| ATCGGCGC | -0.0591 |
| CCGAAAAA | 0.352 |
| CACGGTAA | 0.0752 |
| ACCCGGAG | 0.416 |
| CACCCGGA | 0.251 |
| AAAGTTTA | 0.203 |
| ATCTCCGG | 0.478 |
| AACCCCGG | 0.438 |
| CCCCGAAC | 0.0945 |
| CGCAATGA | -0.0747 |
| TAAGCATA | 0.122 |
| AGAGTCCG | 0.449 |
| CGAGAATC | 0.0357 |
| AACAAGCG | -0.0413 |
| CGTTATAA | 0.135 |
| ACGGATAA | 0.103 |
| GAAACTAC | 0.145 |
| CCCCGTCC | -0.194 |
| GCCCAAAA | -0.0622 |
| CGTCGGAG | 0.422 |
| CCGGAAAG | 0.276 |
| TCAAGAAA | 0.316 |
| ATATTATC | 0.223 |
| GAGCTACA | -0.127 |

| Sequence | PBM E-score |
| --- | --- |
| ACGGACCG | -0.0134 |
| ATAAGTCG | 0.0862 |
| GAATTCGA | 0.0801 |
| TCAGGACA | -0.0448 |
| AATAATAG | 0.157 |
| ATTATTAG | 0.144 |
| ATCATACA | 0.314 |
| CAGAGTCC | 0.17 |
| CCTCGGCG | -0.0382 |
| AACCAACC | -0.178 |
| CTCCGCCA | 0.171 |
| GCGGAACA | -0.11 |
| CTCCGCAC | 0.306 |
| AGCCGGAC | 0.342 |
| CGGACCTA | 0.42 |
| GTTCGGTA | 0.141 |
| ATCCGGCC | 0.135 |
| AGAGTGGA | -0.0219 |
| AGGACATC | 0.0505 |
| ACCCGGAT | -0.107 |
| CGTAATTC | 0.0414 |
| ACGGAGCG | 0.2 |
| ACCACTCT | -0.157 |
| ACACGGAA | 0.18 |
| AAAATAGA | 0.319 |

| Sequence | PBM E-score |
| --- | --- |
| GCTTCCCA | -0.179 |
| TACTTACA | 0.115 |
| GCCGGCGC | 0.089 |
| AAAGTAAT | 0.204 |
| AGGCAGGC | -0.208 |
| GACGCTAC | -0.101 |
| AACGCTGT | -0.0573 |
| AGTTTAAT | 0.069 |
| CTTCGCAA | -0.0605 |
| ACTATGGG | -0.155 |
| CAGTGGTC | -0.165 |
| ATACCGGA | 0.326 |
| GAAAGTCA | 0.049 |
| ACCGAGCA | 0.205 |
| AAGGTCCG | 0.407 |
| CCGCCGGA | 0.223 |
| GTACGGAC | 0.297 |
| GATTGAAC | 0.00278 |
| CGAACTCC | 0.391 |
| TAATAAAA | 0.332 |
| ATCCGAAA | 0.272 |
| ATTCCGTC | 0.143 |
| AGCTCCTG | -0.238 |
| GGGACAAC | -0.231 |
| AAACGGGA | 0.159 |

| Sequence | PBM E-score |
| --- | --- |
| GATCCGTA | -0.02 |
| GTCGGAAA | 0.355 |
| CATTGATA | 0.139 |
| AGTCCTGC | -0.19 |
| TCGAACAA | 0.102 |
| GGCCGACA | -0.0715 |
| CGATTCCA | 0.0585 |
| CAGCAAAG | -0.0349 |
| ACTCCACT | -0.144 |
| TAATATTA | 0.313 |
| CGAAGTCC | 0.378 |
| AAAATTAA | 0.221 |
| ACCCGCCT | -0.184 |
| TAAAATAA | 0.213 |
| GCAGCACC | 0.0294 |
| CACTCGGA | 0.266 |
| AAACTAAC | 0.27 |
| AGCCTAGA | -0.224 |
| CCCATATC | -0.043 |
| ATGCCATC | 0.0993 |
| CAGTCCAG | -0.325 |
| TCCCGGAA | 0.228 |
| ACGCGGAA | 0.112 |
| AGCCCATA | -0.137 |
| GTACAAAC | 0.0652 |

| Sequence | PBM E-score |
| --- | --- |
| ACCTGAGA | -0.0623 |
| AATGATAG | 0.251 |
| CTCTATAA | 0.186 |
| CACCGGGA | -0.0737 |
| CGAAATAA | 0.313 |
| GGGATACA | -0.064 |
| ACGTGGTG | -0.133 |
| GGAAGAGA | 0.0239 |
| GGGATGGA | -0.0689 |
| GAATCGGC | 0.0753 |
| CGTAGCCC | -0.274 |
| TCAAAGGA | -0.0285 |
| ATTTTCGC | 0.0665 |
| CAGTCCGG | 0.353 |
| AATCCGGT | 0.258 |
| AAAATATA | 0.267 |
| CCTCGACA | -0.288 |
| GCTATATA | 0.118 |
| ATATCGGA | 0.331 |
| CACTCCGC | 0.367 |
| ACCGGATC | 0.0878 |
| CGAGTCCA | -0.139 |
| AAATATAC | 0.217 |
| CCTTTAGC | -0.0413 |
| CAATTCAA | 0.0614 |
